In PubChem BioAssay AID588405 (Sanford-Burnham Center for Chemical Genomics, 2011):
Among all 360,000 compounds or so, about 6,200 (1.7%) were called active.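 The calls were made as follows: active = inhibition of at least 50% at 20 µM; inactive = the rest.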 The full list was thinned out, with actives kept by preference.

Test: Peg3 promoter-driven luciferase inhibitors, primary screen, cell-based, HeLa, luciferase luminescence (AID 588405)
Settings: HeLa PEG-Prom luciferase reporter, overnight, at 20 µM, stronger effect = higher value
For `CCCOc1ccc(Cl)cc1Nc1nc(NCCO)nc(N2CCCC2)n1`, the inhibition was 9.9% (inactive).
For `CC(OC(=O)/C=C/c1ccccc1)C(=O)NC1CCCCC1C` (configuration not stated), the inhibition was 6.61% (inactive).
In the case of `CCOc1ccc(Nc2nc(Cl)nc(N3CCN(c4ccc(OC)cc4)CC3)n2)cc1`, the inhibition was 22.4% (inactive).
In the case of `O=C(O)C#Cc1cccc2ccccc12`, the inhibition was 12.5% (inactive).
For `O=C(Nc1ccc(C(=O)N2CCOCC2)cc1)Nc1cccc(C(F)(F)F)c1`, the inhibition was 2.67% (inactive).
For `O=c1c([N+](=O)[O-])cccn1Cc1ccc(F)cc1Cl`, the inhibition was 56.1% (active).
With `CCC(C)N(C(=O)CSc1nnnn1-c1ccccc1OC)C1CCS(=O)(=O)C1` (configuration not stated) the inhibition was 6.27% (inactive).
For `Cc1nc(C(F)(F)F)ccc1C(=O)N1CCC1(C)C(=O)NS(=O)(=O)c1ccccc1Cl` (configuration not stated), the inhibition was 7.45% (inactive).
For `O=C(/C=C/c1ccc(OCc2c(F)cccc2Cl)cc1)N1CCOCC1`, the inhibition was -42.8% (inactive).
For `O=C(Nc1ccc(S(=O)(=O)Nc2nccs2)cc1)c1cc(-c2ccncc2)nc2ccccc12`, the inhibition was 11.9% (inactive).
With `CC1(C(=O)NS(=O)(=O)Cc2cccc(Cl)c2)CCN1C(=O)Cc1ccccc1` (configuration not stated) the inhibition was 8.1% (inactive).
In the case of `Cc1ccc2nc(-c3ccco3)c(Cc3cccc(Cl)c3)n2c1`, the inhibition was -203% (inactive).
With `CCNC(=S)NNC(=O)c1ccc2ncccc2c1` the inhibition was -28.3% (inactive).
With `CSc1ncnc2c1ncn2CCCNCC1CCCCC1` the inhibition was -12.2% (inactive).
In the case of `O=C(Nc1ccc(Cl)cc1)c1csc([C@H]2C[C@H](O)[C@@H](CO)O2)n1`, the inhibition was -232% (inactive).
With `O=C(CSc1nnc(COc2ccc(Cl)cc2)n1Cc1ccco1)N1CCNC1=O` the inhibition was 6.82% (inactive).
For `NC(=O)C1CCN(C(=O)c2cc(S(=O)(=O)N3CCN(c4ccccc4)CC3)ccc2Cl)CC1`, the inhibition was 56.8% (active).
In the case of `S=C(c1ccc(-c2ccccc2)o1)N1CCCCC1`, the inhibition was -230% (inactive).
For `COc1ccc(S(=O)(=O)N2CCCCC2)cc1NC(=O)c1cc([N+](=O)[O-])ccc1N1CCOCC1`, the inhibition was 13.5% (inactive).
With `CN(C)c1ccc(Nc2c3c4c(cccc4n(C)c2=O)C(=O)c2ccccc2-3)cc1` the inhibition was 54.9% (active).
For `CN(CC1CCCO1)S(=O)(=O)c1ccc(C(=O)Nc2ccc(F)cc2)cc1` (configuration not stated), the inhibition was 21.5% (inactive).
For `COC(=O)c1cc(NC(=O)Cc2ccccc2[N+](=O)[O-])ccc1Cl`, the inhibition was -2.09% (inactive).
For `O=C(NNC(=O)c1ccccc1O)c1ccccc1O`, the inhibition was 23.7% (inactive).
With `O=S1(=O)CC(N2CCN(c3ccccn3)CC2)CN1Cc1ccc(F)cc1` (configuration not stated) the inhibition was 10.9% (inactive).
With `N#Cc1cccc(CN2CCC(=O)N([C@H](CO)c3ccccc3)CC2)c1` the inhibition was -12.2% (inactive).
With `CC1CC(=O)Nc2ccccc2N1S(=O)(=O)c1cccs1` (configuration not stated) the inhibition was 10.5% (inactive).
In the case of `C=C(C)COc1ccc(-c2ncncc2-c2ccc(OC)cc2)c(O)c1`, the inhibition was -25.6% (inactive).
For `CCOC(=O)Nc1ccc2c(c1)N(C(=O)CCCl)c1ccccc1[S@]2=O`, the inhibition was 84.1% (active).
With `COc1cccc(CN2CCC(C(=O)NC(c3ccc4c(c3)OCO4)c3ccccn3)CC2)c1` (configuration not stated) the inhibition was -0.88% (inactive).
With `CC(=O)Nc1cccc(-c2ccnc3c2CC(C)(C(=O)NCc2ccccc2)O3)c1` (configuration not stated) the inhibition was -22.6% (inactive).
In the case of `Cc1ccc(C)c(S(=O)(=O)N2CCN(C(=O)Nc3ccccc3)CC2)c1`, the inhibition was 5.32% (inactive).
With `COc1ccc(NC(=O)c2sc(=O)n(Cc3ccc(S(=O)(=O)N(C)C)cc3)c2C)cc1` the inhibition was 2.16% (inactive).
For `CNC(=O)NC(=O)C(OC(=O)c1cccc(S(=O)(=O)N2CCCCC2)c1)c1ccccc1` (configuration not stated), the inhibition was 8.72% (inactive).
With `O=[N+]([O-])c1ccc(C=Nc2ccc(Cl)cc2Cl)s1` the inhibition was 47.5% (inactive).
In the case of `CCCCc1ccc(S(=O)(=O)NC(=O)C2(C)CCN2C(=O)c2c(C)noc2C)cc1` (configuration not stated), the inhibition was -14.9% (inactive).
In the case of `Cc1ccc(CS(=O)(=O)c2ncc(Cl)c(C(=O)Nc3nnc(C)s3)n2)cc1`, the inhibition was 98.9% (active).
For `CCOc1ccc2nc(Cl)c(C3CC(c4ccccc4)=NN3C(=O)c3cccs3)cc2c1` (configuration not stated), the inhibition was 55.1% (active).
In the case of `c1ccc(C(=NNc2nc3ccccc3s2)c2ccccn2)cc1`, the inhibition was 60.3% (active).
For `CCOC(=O)N1CCN(C(=O)c2nn(-c3ccc(C)cc3)c(=O)c3c2c2ccccc2n3C)CC1`, the inhibition was 58.2% (active).
For `Cc1ccc(NN=C2C(=O)OC(C)(C)OC2=O)c(C)c1`, the inhibition was -290% (inactive).
In the case of `COCCNc1ncnc2c1ncn2[C@H]1CN(Cc2ccc(OC)cc2)C[C@@H](CO)O1`, the inhibition was -12.7% (inactive).
With `O=C(Nc1ccccc1)C1CCN(C(=O)c2ccc(Br)cc2)CC1` the inhibition was -7.9% (inactive).
In the case of `CCN1CCN(CCNC(=O)c2ccc3c(c2)NC(=O)/C(=C\c2cccc(Cl)c2)S3)CC1`, the inhibition was 99.5% (active).
For `Cc1cc(NC(=O)CSc2ncc(C(F)(F)F)cc2Cl)no1`, the inhibition was 5.97% (inactive).
In the case of `CCCc1nc2c([nH]1)C(c1cccnc1)C(C#N)=C(N)O2` (configuration not stated), the inhibition was -0.33% (inactive).
In the case of `COc1cc(/C=N/NC(=O)c2cc(-c3ccccc3C)nc3ccccc23)cc(OC)c1O`, the inhibition was 10.1% (inactive).
With `COc1ccc(C(C#N)=C2C=CC(=NO)c3ccccc32)cc1` the inhibition was -114% (inactive).
With `NC1=C([N+](=O)[O-])C(c2ccccc2)C2=C(CCCC2=O)O1` (configuration not stated) the inhibition was 9.24% (inactive).
With `CC1(C(=O)O)CCN1C(=O)/C=C/c1ccccc1` (configuration not stated) the inhibition was -2.65% (inactive).
For `Cc1ccccc1C(CC(=O)c1cccs1)C(C#N)C#N` (configuration not stated), the inhibition was 98.4% (active).
With `COc1ccc(C(=O)N2CCCCC2c2cc(C(=O)Nc3ccc(F)c(Cl)c3)no2)cc1` (configuration not stated) the inhibition was 11.5% (inactive).
For `C=CC[C@@H](CC(=O)N[C@@H](CO)Cc1ccccc1)C(=O)N[C@H](COC(=O)[C@H](CC=C)CC(=O)OC(C)(C)C)Cc1ccccc1`, the inhibition was 59.8% (active).
For `COc1cc(C(C(=O)NC2CCCC2)N(Cc2ccccc2)C(=O)c2snc(C(N)=O)c2N)ccc1O` (configuration not stated), the inhibition was -1.6% (inactive).
With `COc1cccc(CNCCc2c[nH]c3ccccc23)c1OCc1ccccc1F` the inhibition was 92.7% (active).
For `CCCS(=O)(=O)NC(=O)C1(C)CCCN(C(=O)c2ccnc(Cl)c2)C1` (configuration not stated), the inhibition was -1.18% (inactive).
For `COCOc1cccc(CN2CCC(C)(Oc3ccc(SC)cc3)C2)c1` (configuration not stated), the inhibition was -1.46% (inactive).
With `CN1OC[C@@H]2CN(S(=O)(=O)c3cccc4ccccc34)[C@H](c3ccc(N4CCCCC4)cc3)C[C@@H]21` the inhibition was -9.16% (inactive).
In the case of `COc1cc(Cn2c3ccc(NC(=O)CC(C)c4ccccc4)cc3c(=O)n2C)ccc1F` (configuration not stated), the inhibition was 12.9% (inactive).
With `CCOC(=O)C(=Cc1ccccc1OC)C(=O)OCC` the inhibition was 33.3% (inactive).
For `COc1ccc(C)cc1NC(=O)CCS(=O)(=O)c1cccc2nonc12`, the inhibition was -14.4% (inactive).
With `COc1ccc(NC(=O)c2cc(=O)[nH]c3ccccc23)cc1S(=O)(=O)N1CCOCC1` the inhibition was -0.23% (inactive).
For `Clc1ccc2nc(-c3ccccc3)nc(C(Cl)Cl)c2c1`, the inhibition was 107% (active).
For `CCOC(=O)N1CCC(NC(=O)c2ccc3nc(N4CCOCC4)sc3c2)CC1`, the inhibition was 16.9% (inactive).
With `Cc1nc(Nc2ccccc2F)c2nnn(Cc3ccccc3Cl)c2n1` the inhibition was 8.32% (inactive).
With `COc1ccc(CC(=O)Nc2c(C(N)=O)oc3ccccc23)cc1` the inhibition was 8.96% (inactive).
For `O=S1(=O)CCN(C2CCCCCCCCCCC2)CC1`, the inhibition was 0.61% (inactive).
With `O=C1/C(=C\c2ccccc2Cl)SC(=S)N1CCC(=O)N1CCCc2ccccc21` the inhibition was 105% (active).
With `CCNC(=O)C1(C)CCN(Cc2ccc(C(=O)OCC)o2)C1` (configuration not stated) the inhibition was 2.73% (inactive).
With `CCOC(=O)c1cc(-c2sc(NC(=O)c3ccccc3)nc2C)n(Cc2ccccc2)n1` the inhibition was -5.67% (inactive).
For `O=C(/C=C/Sc1ncn[nH]1)c1ccc(Cl)cc1`, the inhibition was 100% (active).
For `CN1CCN(CCCCOc2ccccc2-c2ccccc2)CC1`, the inhibition was 7.99% (inactive).
In the case of `CCNC(=O)C1(C)CCCN(C(=O)c2c(C)noc2C)C1` (configuration not stated), the inhibition was -5.02% (inactive).
In the case of `CC(C)(C)Cc1c(C2CCCCC2)nc2ccc(Br)cn12`, the inhibition was 16% (inactive).
In the case of `COc1ccc(-c2cc(NC(C)=O)c3ncc(-c4cc(OC)c(OC)c(OC)c4)n3c2)cn1`, the inhibition was 9.76% (inactive).
For `Cc1cc(C)cc(C(=O)NCCN2CCOCC2)c1`, the inhibition was 3.53% (inactive).
With `COc1ccccc1N(C)S(=O)(=O)c1ccc(Cl)c(C(=O)N2CCC(C(N)=O)CC2)c1` the inhibition was -7.62% (inactive).
With `CNC[C@H]1OCc2cnnn2CCCC(=O)N([C@H](C)CO)C[C@@H]1C` the inhibition was -4.6% (inactive).
With `COc1ccc(S(=O)(=O)NC(=O)C2(C)CCN2C(=O)COc2ccc(Cl)cc2)cc1` (configuration not stated) the inhibition was 0.32% (inactive).
With `NC(N)=Nc1nc(-c2ccccc2)c2cc(Cl)ccc2n1` the inhibition was 108% (active).
In the case of `CC(C)Cc1nnc(NC(=O)CCC(=O)Nc2ccc3cn[nH]c3c2)s1`, the inhibition was 19.8% (inactive).
With `O=C(CCS(=O)(=O)c1ccccc1)Nc1nc2c(s1)CCCC2` the inhibition was -47.1% (inactive).
With `CCCc1cc(=O)[nH]c(SCC(=O)N2C(C)CCCC2C)n1` (configuration not stated) the inhibition was 0.43% (inactive).
In the case of `O=C(Nc1cccnc1)c1ccc(Cl)cc1[N+](=O)[O-]`, the inhibition was -0.43% (inactive).
In the case of `CCOc1cc(N2CCOCC2)c(OCC)cc1NC(=O)COc1cccc2cccnc12`, the inhibition was 109% (active).
In the case of `O=C1CCNCCN1[C@H](CO)Cc1ccccc1`, the inhibition was 3.53% (inactive).
In the case of `CC(C)(C)C(=O)NC(NC(=S)Nc1ccc(S(N)(=O)=O)cc1)C(Cl)(Cl)Cl` (configuration not stated), the inhibition was 17% (inactive).
For `CCCNC(=O)C1(C)CCN1C(=O)C1(c2ccccc2)CC1` (configuration not stated), the inhibition was 8.72% (inactive).
For `O=C(Nc1cccc(-c2cccc(Cl)c2)c1)C1CCN(C2CCC2)CC1`, the inhibition was 53.2% (active).
With `Cc1nc2c(OCC(=O)C(C)(C)C)cccn2c1N(C)Cc1cccs1` the inhibition was -4.66% (inactive).
With `CCNC(=O)C1(C)CCCN(Cc2noc(-c3ccccc3OC)n2)C1` (configuration not stated) the inhibition was 2.68% (inactive).
In the case of `COCCCN(C(=O)CSCc1ccc(C)cc1)c1c(N)n(Cc2ccccc2)c(=O)[nH]c1=O`, the inhibition was -0.45% (inactive).
For `CC(C)c1cc(C(=O)NC2CCCCCC2)c2ccccc2n1`, the inhibition was -6.57% (inactive).
